Assay results reported in PubChem BioAssay (NCATS).
Records with an inconclusive call do not appear. The source made the active and inactive calls. The call rests on the fitted dose curve; in most records, active means well fitted curve in the direction sought with a large enough effect; inconclusive means small, poorly fitted or top-dose-only effect, or another doubt; inactive means no such curve, though single readings can be large; an effect the other way counts as inactive or inconclusive.

Experiments:
[1] = tested on: Zika virus NS2B-NS3 protease; test: Primary screen GU AMC qHTS for Zika virus inhibitors (AID 1347154); further: nearly all actives have a fitted effect of over 70% in size
Outline: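 Fluorogenic AMC-substrate cleavage by noncovalent NS2B-NS3 protease complex (25 nM, pH 8.0 Tris buffer with Tween 20) followed for 15 minutes at room temperature (~20% conversion). Percent inhibition from ex340/em450 signal change, fitted by 4-parameter Hill equation.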

[2] = qHTS to identify inhibitors of the type 1 interferon - major histocompatibility complex class I in skeletal muscle: primary screen against the NCATS Pharmaceutical Collection (AID 1347407);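 further: luminescence of HiBiT knocked into endogenous HLA-B as interferon-induced MHC class I level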
Outline: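 A qHTS format is used: 8-point, 1:5 compound series with 46 uM top final concentration, applied alongside 4 ng/ml IFN-beta to HLA-B*08:01-HiBiT knock-in myoblasts. Luminescence is measured after 24 h treatment.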

[3] = biological target: Protein phosphatase 1D (Homo sapiens) (UniProt O15297); test: RapidFire Mass Spectrometry qHTS Assay for Modulators of WT P53-Induced Phosphatase 1 (WIP1) (AID 1347424);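 further: amount of dephosphorylated VEPPL-S-QETFS peptide product formed by WIP1; series mostly up to about 63 µM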
Outline: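 RapidFire mass spectrometry measured dephosphorylated peptide after 5 min room-temperature reaction of 2 uM VEPPL-pS-QETFS with 10 nM WIP1 (50 mM Tris-HCl pH 7.5, 30 mM MgCl2, 0.1 mM EGTA, BSA), following 1 hr compound preincubation; 1 uM isotope-labelled product standard.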

[4] = biological target: Protein phosphatase 1D (Homo sapiens) (UniProt O15297); test: Rhodamine-PBP qHTS Assay for Modulators of WT P53-Induced Phosphatase 1 (WIP1) (AID 1347425)
Outline: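 Steps: enzyme with Rh-PBP sensor and compounds, room-temperature incubation of 1 hr, baseline read, addition of VEPPL-pS-QETFS (10 uM final), kinetic fluorescence reads at 525/598 nm. Activity equals final minus baseline signal.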

Measured: Potency

Protein phosphatase 1D (Homo sapiens), sequence (O15297 whole entry, looked up): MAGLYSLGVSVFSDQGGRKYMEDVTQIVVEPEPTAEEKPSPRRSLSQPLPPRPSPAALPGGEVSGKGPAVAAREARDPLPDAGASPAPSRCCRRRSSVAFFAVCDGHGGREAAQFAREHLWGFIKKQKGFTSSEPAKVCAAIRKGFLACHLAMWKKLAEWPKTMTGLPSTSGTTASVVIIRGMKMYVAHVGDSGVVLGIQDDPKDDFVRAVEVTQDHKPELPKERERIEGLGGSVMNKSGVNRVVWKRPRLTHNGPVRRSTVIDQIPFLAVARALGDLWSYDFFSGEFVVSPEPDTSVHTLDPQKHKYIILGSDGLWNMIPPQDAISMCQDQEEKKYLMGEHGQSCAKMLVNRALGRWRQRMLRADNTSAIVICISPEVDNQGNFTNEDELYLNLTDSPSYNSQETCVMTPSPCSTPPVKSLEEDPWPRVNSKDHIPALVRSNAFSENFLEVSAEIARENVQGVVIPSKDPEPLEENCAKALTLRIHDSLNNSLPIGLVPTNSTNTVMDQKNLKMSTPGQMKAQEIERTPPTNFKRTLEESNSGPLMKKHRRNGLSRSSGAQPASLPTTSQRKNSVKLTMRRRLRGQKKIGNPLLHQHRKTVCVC

CC(=O)CC/C=C(\C)CC/C=C(\C)CC/C=C(\C)CCC=C(C)C
inactive: all assays above

Cc1ncc([N+](=O)[O-])n1C
inactive: all assays above

CC(=O)Nc1c(I)c(NC(C)=O)c(I)c(C(=O)O)c1I
inactive: all assays above

CC(CC(C#N)(c1ccccc1)C(C)C)N(C)C (stereo unspecified)
inactive: all assays above

OC1(c2ccc(Cl)cc2)CCNCC1
inactive: all assays above

CC(=O)OC[C@H]1O[C@@H](OC(C)=O)[C@H](OC(C)=O)[C@@H]1OC(C)=O
inactive: all assays above

COC(=O)c1ccc(NC(C)=O)cc1OC
inactive: all assays above

CO/N=C(\C(=O)O)c1csc(NC(=O)CCl)n1
inactive: all assays above

O=C(CCCl)NCCc1ccccc1
inactive: all assays above

O=C(O)Cn1cnnn1
inactive: all assays above

O=C(OCC(COC(=O)c1cccnc1)(COC(=O)c1cccnc1)COC(=O)c1cccnc1)c1cccnc1
inactive: all assays above

O=C(O)Cc1ccc(OCCNC[C@H](O)c2ccccc2)cc1
inactive: all assays above

CCO[C@H](Cc1ccc(OCCc2ccc(OS(C)(=O)=O)cc2)cc1)C(=O)O
inactive: all assays above

CC(=O)N(c1onc(C)c1C)S(=O)(=O)c1ccc(N)cc1
inactive: all assays above

CCOC(=O)c1ccc(O)c(O)c1
inactive: all assays above

CCCc1ccc(OCC(=O)N2CCN(C(=O)COc3ccc(CCC)cc3OC)CC2)c(OC)c1
inactive: all assays above

Cc1nc([N+](=O)[O-])cn1-c1ccc([N+](=O)[O-])cc1
inactive: all assays above

Cc1coc2ccccc2c1=O
inactive: all assays above

Cc1cccc(N(C)C(=S)Oc2ccc3c(c2)C2CCC3C2)c1 (stereo unspecified)
inactive: all assays above

C[C@@H]1C[C@H]2[C@@H]3CCC4=CC(=O)C=C[C@]4(C)[C@@]3(F)[C@@H](O)C[C@]2(C)[C@@]1(O)C(=O)COC(=O)c1ccncc1
inactive: all assays above

CC(C)(C)C(O)/C=C/c1ccc2c(c1)OCO2 (stereo unspecified)
inactive: all assays above

COc1cc(C=O)ccc1O
inactive: all assays above

O=c1[nH]c2ccccc2c(=O)n1CCCl
inactive: all assays above

CCCc1ncc(C(=O)O)s1
inactive: all assays above

O=C(NO)c1ccccc1
inactive: all assays above

C/C(=N\O)[C@@H](C)NCC(C)(C)CN[C@H](C)/C(C)=N/O
inactive: all assays above

Nc1c[n+](N2CCOCC2)no1
inactive: all assays above

O=C(O)c1ccccc1Nc1cc(Cl)ccc1C(=O)O
inactive: all assays above

CCN(CC)CC(=O)Nc1c(C)cccc1C(=O)OC
inactive: all assays above
